Source: PubChem BioAssay AID1159580 (chemical genetic matrix, 2015)
Among all 5,500 compounds or so, about 2,000 (36%) were called active. Inconclusive results (about 18%) are left out. Rule as the data show it: active = normalized growth mostly below about 0.91 (no sharp cut-off); inconclusive = no clear call, values can overlap the other calls; inactive = mostly above about 0.92. The list shows a part of the results.

Experiment: chemical genetic growth profiling, strain panel (AID 1159580);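 also: tested at 20 µM; growth read once vehicle control cultures reached saturation at 30 °C; 1 = growth at the plate median or of vehicle wells; lower values mean less growth of the strain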
Settings: growth OD

Measured: normalized growth

CO[C@@]1(NC(=O)C(C(=O)O)c2ccc(O)cc2)C(=O)N2C(C(=O)O)=C(CSc3nnnn3C)CO[C@@H]21 (some centres not stated)
inactive: S. cerevisiae deletion strains, locus YJR075W, strain HOC1, active compounds read low 1.02 | S. cerevisiae deletion strains, locus YKL009W, strain mrt4, active compounds read low 1 | S. cerevisiae deletion strains, locus YKL068W, active compounds read low 1.01 | S. cerevisiae deletion strains, locus YKL085W, strain MDH1 (second series), active compounds read low 1.01 | S. cerevisiae deletion strains, locus YKL085W, strain MDH1, active compounds read low 1.01 | S. cerevisiae deletion strains, locus YKL160W, strain elf1, active compounds read low 0.962 | S. cerevisiae deletion strains, locus YKL190W, strain CNB1, active compounds read low 1.02 | S. cerevisiae deletion strains, locus YKR001C, strain vps1, active compounds read low 1.02 | S. cerevisiae deletion strains, locus YKR026C, strain gcn3, active compounds read low 0.998 | S. cerevisiae deletion strains, locus YKR091W, strain srl3, active compounds read low 0.976 | S. cerevisiae deletion strains, locus YLL001W, strain dnm1, active compounds read low 0.922 | S. cerevisiae deletion strains, locus YLL026W, active compounds read low 0.986 | S. cerevisiae deletion strains, locus YLL041C, strain sdh2, active compounds read low 0.988 | S. cerevisiae deletion strains, locus YLR027C, strain aat2, active compounds read low 1 | S. cerevisiae deletion strains, locus YLR039C, strain RIC1, active compounds read low 1.02 | S. cerevisiae deletion strains, locus YLR058C, strain SHM2, active compounds read low 1.01 | S. cerevisiae deletion strains, locus YLR102C, strain apc9, active compounds read low 1.02 | S. cerevisiae deletion strains, locus YLR113W, strain HOG1, active compounds read low 0.995 | S. cerevisiae deletion strains, locus YLR221C, strain rsa3, active compounds read low 0.945 | S. cerevisiae deletion strains, locus YLR258W, strain gsy2, active compounds read low 0.984 | S. cerevisiae deletion strains, locus YLR262C, strain YPT6 (second series), active compounds read low 0.946 | S. cerevisiae deletion strains, locus YLR262C, strain YPT6, active compounds read low 0.999 | S. cerevisiae deletion strains, locus YLR268W, strain sec22, active compounds read low 1.04 | S. cerevisiae deletion strains, locus YLR320W, strain mms22, active compounds read low 0.967 | S. cerevisiae deletion strains, locus YLR330W, strain CHS5, active compounds read low 1.01 | S. cerevisiae deletion strains, locus YLR342W, strain FKS1 (second series), active compounds read low 0.996 | S. cerevisiae deletion strains, locus YLR342W, strain FKS1, active compounds read low 0.99 | S. cerevisiae deletion strains, locus YLR357W, strain rsc2, active compounds read low 0.945 | S. cerevisiae deletion strains, locus YLR370C, strain arc18, active compounds read low 0.978 | S. cerevisiae deletion strains, locus YLR371W, strain rom2, active compounds read low 1.03 | S. cerevisiae deletion strains, locus YLR384C, strain iki3, active compounds read low 0.982 | S. cerevisiae deletion strains, locus YLR418C, strain cdc73, active compounds read low 1.02 | S. cerevisiae deletion strains, locus YML016C, strain PPZ1, active compounds read low 1 | S. cerevisiae deletion strains, locus YML032C, strain rad52, active compounds read low 1.03 | S. cerevisiae deletion strains, locus YML120C, strain ndi1, active compounds read low 0.951 | S. cerevisiae deletion strains, locus YML124C, strain tub3, active compounds read low 1.01 | S. cerevisiae deletion strains, locus YMR058W, strain fet3, active compounds read low 0.975 | S. cerevisiae deletion strains, locus YMR078C, strain ctf18, active compounds read low 1.02 | S. cerevisiae deletion strains, locus YMR125W, strain sto1, active compounds read low 0.953 | S. cerevisiae deletion strains, locus YMR129W, active compounds read low 0.994 | S. cerevisiae deletion strains, locus YMR205C, strain PFK2, active compounds read low 0.946 | S. cerevisiae deletion strains, locus YMR223W, strain ubp8, active compounds read low 0.985 | S. cerevisiae deletion strains, locus YMR231W, strain pep5, active compounds read low 0.991 | S. cerevisiae deletion strains, locus YMR263W, strain SAP30, active compounds read low 1.02 | S. cerevisiae deletion strains, locus YMR307W, strain GAS1, active compounds read low 0.971 | S. cerevisiae deletion strains, locus YNL067W, strain RPL9B, active compounds read low 1.02 | S. cerevisiae deletion strains, locus YNL071W, strain lat1, active compounds read low 0.989 | S. cerevisiae deletion strains, locus YNL128W, strain TEP1, active compounds read low 1.01 | S. cerevisiae deletion strains, locus YNL153C, strain GIM3, active compounds read low 1.01 | S. cerevisiae deletion strains, locus YNL183C, strain NPR1, active compounds read low 0.949 | S. cerevisiae deletion strains, locus YNL209W, strain ssb2, active compounds read low 0.978 | S. cerevisiae deletion strains, locus YNL233W, strain BNI4, active compounds read low 1.01 | S. cerevisiae deletion strains, locus YNL248C, strain rpa49, active compounds read low 1 | S. cerevisiae deletion strains, locus YNL250W, strain rad50, active compounds read low 1.02 | S. cerevisiae deletion strains, locus YNL271C, strain bni1, active compounds read low 1.01 | S. cerevisiae deletion strains, locus YNL298W, strain CLA4, active compounds read low 1.02 | S. cerevisiae deletion strains, locus YNL307C, strain MCK1, active compounds read low 1.01 | S. cerevisiae deletion strains, locus YNL322C, strain KRE1 (second series), active compounds read low 0.971 | S. cerevisiae deletion strains, locus YNL322C, strain KRE1, active compounds read low 1.01 | S. cerevisiae deletion strains, locus YNR049C, strain mso1, active compounds read low 0.972 | S. cerevisiae deletion strains, locus YNR052C, strain pop2, active compounds read low 1.02 | S. cerevisiae deletion strains, locus YOL006C, strain TOP1, active compounds read low 1.06 | S. cerevisiae deletion strains, locus YOL012C, strain htz1 0.996 | S. cerevisiae deletion strains, locus YOL147C, strain pex11, active compounds read low 1.01 | S. cerevisiae deletion strains, locus YOR001W, strain rrp6, active compounds read low 1.01 | S. cerevisiae deletion strains, locus YOR061W, strain CKA2, active compounds read low 1 | S. cerevisiae deletion strains, locus YOR069W, strain VPS5, active compounds read low 1.01 | S. cerevisiae deletion strains, locus YOR070C, strain gyp1, active compounds read low 0.992 | S. cerevisiae deletion strains, locus YOR080W, strain dia2, active compounds read low 0.987 | S. cerevisiae deletion strains, locus YOR083W, strain WHI5, active compounds read low 0.961 | S. cerevisiae deletion strains, locus YOR106W, strain vam3, active compounds read low 0.973 | S. cerevisiae deletion strains, locus YOR136W, strain idh2, active compounds read low 1.02 | S. cerevisiae deletion strains, locus YOR144C, strain elg1, active compounds read low 1.02 | S. cerevisiae deletion strains, locus YOR184W, strain ser1, active compounds read low 1.02 | S. cerevisiae deletion strains, locus YOR231W, strain MKK1, active compounds read low 1 | S. cerevisiae deletion strains, locus YOR265W, strain rbl2, active compounds read low 0.998 | S. cerevisiae deletion strains, locus YOR270C, strain vph1, active compounds read low 0.967 | S. cerevisiae deletion strains, locus YOR290C, strain snf2, active compounds read low 0.917 | S. cerevisiae deletion strains, locus YOR316C, strain cot1, active compounds read low 1.02 | S. cerevisiae deletion strains, locus YPL051W, strain arl3, active compounds read low 0.983 | S. cerevisiae deletion strains, locus YPL055C, strain LGE1, active compounds read low 1.02 | S. cerevisiae deletion strains, locus YPL078C, strain atp4, active compounds read low 0.97 | S. cerevisiae deletion strains, locus YPL106C, strain sse1, active compounds read low 0.94 | S. cerevisiae deletion strains, locus YPL240C, strain hsp82, active compounds read low 0.981 | S. cerevisiae deletion strains, locus YPL241C, strain CIN2, active compounds read low 1 | S. cerevisiae deletion strains, locus YPL256C, strain CLN2, active compounds read low 0.961 | S. cerevisiae deletion strains, locus YPR119W, strain clb2, active compounds read low 1.02 | S. cerevisiae deletion strains, locus YPR141C, strain kar3, active compounds read low 1.02 | S. cerevisiae deletion strains, locus YPR163C, strain tif3, active compounds read low 1.02 | S. cerevisiae deletion strains, locus YPR167C, strain met16, active compounds read low 1.02 | S. cerevisiae deletion strains, strain wtn01, active compounds read low 1.02 | S. cerevisiae strains, strain wild type, active compounds read low 1.01
